Source: PubChem BioAssay
Shown are actives, neighbours in structure and some others; about 7.9% of the full set was active somewhere.
HCV inhibitor = qHTS Assay for Inhibitors of Hepatitis C Virus (HCV); Huh7.5.1 HCVcc-Cre infection, luciferase reporter, 44 h; Potency, µM (doses to about 41.8 µM), for the others: at the top dose activity change, negative = inhibition, actives largely listed as inhibitors; 340,000 tested, 3.4% active; active = well fitted inhibition curve with a large enough effect; inconclusive = small, poorly fitted or top-dose-only effect, or another doubt; inactive = no such curve, though single readings can be large or run the other way; note: potency is the fitted concentration of half-maximal effect
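Whole-lifecycle infectious HCVcc-Cre system; cells 1,000/well, compound then virus (~0.5 moi) added 4 h after plating, 44 h culture. Luciferase read 15 sec following 15 min substrate incubation, room temp.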
HCMV inh = qHTS Assay for inhibitors of the human cytomegalovirus (HCMV). HFF cells, HCMV-luciferase reporter, 72 h; hits give low values. AID 1259415, 2018. 410,000 tested, 4.5% active. activity change, negative = inhibition, % at 57.5 µM; in the data active = activity change below about -60%; inconclusive = no clear call, values can overlap the other calls; inactive = above about -39%
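Inhibition of viral replication was scored as loss of reporter luminescence in HFFs infected with HCMV-luciferase (MOI 1 PFU/cell) for 72 h; compounds tested at 2 doses, normalized to buffer and Salinomycin controls.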
Lassa entry inh = qHTS for Inhibitors of binding or entry into cells for Lassa Virus. Potency, µM (series often up to 37.9 µM), without a hit: top-dose activity change, negative = inhibition, hits mostly inhibitors. 300,000 tested, 1.2% active. AID 540256, 2011. Lassa virus pseudotype entry inhibition, cell reporter; calls by dose curve; tested in HEK293 cells; note: potency is the fitted concentration of half-maximal effect; nearly all actives have a fitted effect of over 50% in size
Marburg entry inh = qHTS for inhibitors of binding or entry into cells for Marburg Virus. Marburg virus pseudotyped entry inhibition, cell reporter. Potency, µM (series often up to 37.8 µM), without a hit: at the top dose activity change, negative = inhibition, usual class: inhibitors. 300,000 tested, 1.8% active. AID 540276, 2011; calls by dose curve; tested in HEK293 cells; note: potency is the fitted concentration of half-maximal effect
FMDV antiviral = High Throughput Screening for Foot and Mouth Disease Virus Antivirals; FMDV antiviral cell-based qHTS; Potency, µM (titrated, usually from 57.9 µM), for the others: top-dose activity change, negative = inhibition, most hits filed as inhibitors; 410,000 tested, 1.2% active; calls by dose curve; tested in HEK293T cells; note: read-out not given here; potency is the fitted concentration of half-maximal effect; nearly all actives have a fitted effect of over 45% in size
The depositor's hits bear a star; ? = inconclusive; . = no result given; ! = not active in a repeat; [ ] = another dose, or the depositor's remark. % is set by controls: 0 for no effect and ±100 for the full control effect.

SMILES	HCV inhibitor	HCMV inh	Lassa entry inh	Marburg entry inh	FMDV antiviral
CC(=O)/C(=N\Nc1ccccc1)Sc1cccc2cccnc12	?	10	1%	-13%	-22%
COc1ccc(-n2c(SCCNCCO)nc3sc4c(c3c2=O)CCCC4)cc1	2.8µM*	-9	?	?	-7%
COc1cc(/C=N/N=C2/NC(=O)C(Cc3ccc(F)cc3)S2)ccc1O (stereo not drawn)	2%	-19	?	?	3%
O=S(=O)(c1ccc(-c2csc(=Nc3ccc(OC(F)(F)Cl)cc3)n2CCCO)cc1)N1CCCC1	.	-100*	?	?	?
C=CCNC(=S)Nc1cccc([N+](=O)[O-])c1	-4%	-90*	.	.	5%
COc1ccccc1NC(=O)N[C@H]1CC[C@@]23CCCN2C(=O)CCC[C@H]3C1Cc1ccccc1 (stereo partly drawn)	.	-14	.	.	.
COc1ccc(S(=O)(=O)Nc2ccc3c(c2)sc(=O)n3C)cc1Cl	.	33	-23%[46.1 µM]	.	26%
CC1CN=C(c2cc(Cl)c(N)c(Cl)c2)c2c3ccc(C(F)(F)F)cc3[n+]([O-])n21 (stereo not drawn)	.	40	.	.	.
Cc1oc2c(c(C)cc3oc(=O)c(CC(=O)NCc4ccc(F)cc4)c(C)c32)c1C	.	-25	4%[46.1 µM]	-2%[46.1 µM]	-1%
CCOC(=O)c1ccc(Nc2c(-c3cccc(O)c3)nc3nc[nH]n23)cc1	.	22	?	.	-8%
Cc1ccc(S(=O)(=O)CCC(=O)N2CCN(c3ccc([N+](=O)[O-])cc3)CC2)cc1	13µM*	0	.	.	?
CCN1C(=O)[C@@H]2[C@H]3[C@H](O)[C@H](O)CC(=NO[C@@H](C)c4cn([C@H](CO)Cc5ccccc5)nn4)[C@@H]3CC[C@H]2C1=O	.	.	?	-3%[14.2 µM]	.
Cc1cccc(NC(=S)N=Nc2c(O)n(C)c3ccc(S(=O)(=O)N4CCOCC4)cc23)c1	1.6µM*!	48	?	?	-16%
COC(=O)[C@H]1[C@H](C)[C@@]2(O)c3ccccc3N(C)[C@@]1(C)[C@H]2O	.	.	.	-25%[14.2 µM]	.
CC(C)CCNc1nc2c(S(=O)(=O)c3ccc(Br)cc3)nnn2c2ccsc12	.	43	10%[46.1 µM]	.	-23%
Cc1cc(C)c(NC(=O)C2CCN(C(=O)N3CCOc4ccccc43)CC2)c(C)c1	.	-16	-7%[46.1 µM]	.	?
COc1ccc([N+](=O)[O-])cc1N(CC(O)CN(C)C)S(=O)(=O)c1ccccc1 (stereo not drawn)	4%	-27	0%	-24%	-5%
CC1CCC(C(=O)c2c(O)c3ccccc3oc2=O)CC1 (stereo not drawn)	?	-100*	2%	3%	-8%
CN1c2ccccc2C2(C)CCCC3=Cc4cccc([N+](=O)[O-])c4OC312 (stereo not drawn)	7%	?	7%	-2%	?
CC1CCn2c(nc3cc(C(=O)NCc4ccc(F)cc4)ccc32)C1 (stereo not drawn)	.	-38	-3%[46.1 µM]	.	3%
CCOc1ccc(OCC(=O)Nc2c(C(=O)Nc3ccc(C)cc3)oc3ccccc23)cc1	.	20	-6%[46.1 µM]	-1%[46.1 µM]	15%
O=C(NCc1ccncc1)c1nc(-c2ccc(C(F)(F)F)cc2)no1	?	-79*	-8%	10%[46.1 µM]	?
COc1ccc(NC(=O)C2CCN(C(=O)c3sc4nc[nH]c(=O)c4c3C)CC2)cc1Cl	.	30	29%[46.1 µM]	.	-16%
CCn1c(=O)c2cc(C(=O)NCCN3CCOCC3)sc2c2ccccc21	11µM*	153	.	.	-1%
O=C(NCc1ccc2c(c1)CCN2C(=O)c1ccncc1)c1ccc(Cl)cc1	.	-8	?	.	-24%
SMILES	HCV inhibitor	HCMV inh	Lassa entry inh	Marburg entry inh	FMDV antiviral
CC(C)CCNC(=O)Cn1c2c(c(-c3ccccc3Cl)cc1=O)CCC2	-24%	-80*	.	.	-21%
Cc1cccc(Nc2n[nH]c(C)c2[N+](=O)[O-])c1	-22%	88	?	13µM*	23%
COc1cc(Cl)ccc1NC(=S)N(CCN1CCOCC1)C1CCN(C(C)=O)CC1	11%	-101*	.	.	-1%
S=C(NC1CCCCC1)N1CCOCCOCCN(C(=S)NC2CCCCC2)CCOCCOCC1	-17%	-78*	?	?	-13%
COc1cccc(C(=O)Nc2c(C(=O)NC(C)(C)C)oc3ccccc23)c1	.	-15	-18%[46.1 µM]	.	-29%
CNC(=S)N/N=C/c1cc(C)n(-c2ccc(Cl)c(Cl)c2)c1C	?	-68*	?	?	0%
CCOc1ccc(-c2nnc(SCC(=O)Oc3ccccc3)o2)cc1	.	?	13%[46.1 µM]	?	-28%
O=C(Nc1ccccc1N1CCCCC1)c1ccc(F)c(S(=O)(=O)N2CCOCC2)c1	10µM*	-35	-29%	-1%[46.1 µM]	1%
CCc1ccccc1NC(=O)Cn1c(=O)n(Cc2ccco2)c(=O)c2ccccc21	.	3	25%[46.1 µM]	-13%[46.1 µM]	0%
Cc1cc(NC(=O)NC(=O)c2ccccc2NC(=O)C(C)N)ccc1Oc1ncc(Br)cn1 (stereo not drawn)	-23%	-83*	?	?	15%
O=[N+]([O-])c1ccc(O)c2ncccc12	?	-99*	?	?	-20%
Cc1cc(C)c(S(=O)(=O)/N=C2\C=C(Nc3ccc(C(=O)O)cc3)C(=O)c3ccccc32)c(C)c1	?	-85*	?	5.6µM*	?
COc1cc(/C=C/C(=O)Nc2ccc(OC)c(S(=O)(=O)N3CCOCC3)c2)ccc1OC(F)F	0.25µM*	-86*	13µM*	?	?
COc1ccccc1C(=O)Nc1cc2c(cc1N1CCCCC1)n(C)c(=O)n2C	.	-11	2%[46.1 µM]	15%[46.1 µM]	?
CC(/C=N/NC(=O)CSc1nnc(SCc2ccccc2)s1)=C\c1ccco1	4%	-18	-3%	1%	3%
Cc1c(-c2ccccn2)c(=O)[nH]n1-c1ccc(F)cc1	6%	14	-27%[46.1 µM]	8.9µM*	-34%
CCOc1cc(N2CCOCC2)c(OCC)cc1NC(=O)COc1cccc(CC)c1	10µM*	-36	.	.	-21%
CCOc1ccc(-c2cn3c(n2)sc2cc(C(=O)NCCCc4ccccc4)ccc23)cc1	.	.	-14%[46.1 µM]	.	-2%
N#Cc1cccc(NC(=O)c2cc(C3CCCCN3C(=O)C3CC3)on2)c1 (stereo not drawn)	.	-63*	.	.	?
O=C(Cn1ccn(-c2cccc(Cl)c2)c(=O)c1=O)NCCc1ccccc1	.	-20	-3%[46.1 µM]	.	4%
CCCC[C@H]1COCCS(=O)(=O)N1Cc1cccc([N+](=O)[O-])c1	-5%	-100*	.	.	-1%
O=C1ON=C(c2ccccc2)/C1=C/c1ccc(-c2ccccc2[N+](=O)[O-])o1	1%	-98*	?	?	28µM*
COc1ccc(-c2ccc(=O)n(CC(=O)NCCc3ccccc3)n2)cc1	.	4	-9%[46.1 µM]	.	2%
Cc1ccc(CN(Cc2cccn2-c2nnc(N3CCCC3=O)s2)C(=O)Nc2ccc(F)cc2)cc1	.	-30	.	-12%[46.1 µM]	23%
